# From PubChem BioAssay AID2315 (National Center for Advancing Translational Sciences (NCATS), 2010)
# Out of some 290,000 compounds screened, about 27,000 (9.3%) were called active. The list comes from a sample in which actives are over-represented; it also holds similar structures and randomly drawn compounds. Unmarked numbers belong to inactive results. No stated cut-off is given here; in the data, active means inhibition mostly above about 28% (no sharp cut-off); inactive means mostly below about 43%.
# Experiment: A qHTS for Small Molecule Inhibitors of Shiga Toxin; further: 0% is about no effect
# Conditions: Vero cells, Shiga toxin protein synthesis inhibition reporter; at 38.7 µM, hits give high values
row,SMILES,inhibition
1,O=C(O)c1cc(S(=O)(=O)N(Cc2ccccc2)c2cccc(C(F)(F)F)c2)ccc1Cl,-2.31%
2,CCOC(OCC)OCC,11.5%
3,CC(=NC1CCN(Cc2ccccc2)CC1)c1c(O)[nH]c(=O)[nH]c1=O,21%
4,O=C(/C=C/c1ccc(Cl)cc1)Nc1ccc(Br)cn1,34.5%
5,O=C(NCCc1ccc(F)cc1)c1n[nH]c2ccccc12,69.4% (active)
6,CN(C(=O)CN1C(=O)CCSc2ccc(S(=O)(=O)N3CCCC3)cc21)c1ccccc1,-7.94%
7,O=C(c1cc(COc2c(F)cccc2F)on1)N1CCSCC1,100% (active)
8,Cc1nonc1NC(=O)CSc1nc2ccccc2cc1C#N,41.1%
9,Cc1ccc(NC(=O)CN2CCc3ccccc3C2)cc1C,17%
10,CCOC(=O)N1CCN(S(=O)(=O)c2ccc(Br)cc2)CC1,9.83%
11,CCOc1ccccc1NC(=O)CCc1nnc2ccc(NCc3ccco3)nn12,-9.81%
12,COc1ccccc1C1CCN(C(=S)Nc2ccc(Br)cc2)CC1,47.5% (active)
13,CCOC(=O)N1CCN(CC(=O)Nc2cc(C)nn2-c2nc3ccccc3s2)CC1,-4.88%
14,S=c1[nH]c(-c2cccs2)cn1-c1ccccc1,58.2% (active)
15,COc1ccc(NC(=O)c2cnc(NS(=O)(=O)c3ccccc3)nc2)cc1,-13.6%
16,CCOC(=O)c1ccccc1NC(=O)CC1Nc2ccccc2NC1=O (stereo unspecified),-1.95%
17,COc1cc(/C=N/NC(=O)c2ccoc2C)ccc1OCCN1CCCCC1,29.5%
18,Cc1cnc(C)c(N2CCN(C(=O)C3CCC(=O)N(CCc4cccc(F)c4)C3)CC2)n1 (stereo unspecified),0.443%
19,COc1ccc(CNC(=O)c2nnn(CC(=O)Nc3cc(C)cc(C)c3)c2N)cc1,-9.11%
20,Cc1ccc(C(=O)N2CC(=O)Nc3ccc(F)cc3C2c2ccc(F)cc2)cc1 (stereo unspecified),2.9%
21,COc1ccc(-c2cc(C(F)(F)F)nc(SCCC(=O)NCc3ccco3)n2)cc1,25.3% (active)
22,c1csc(-c2nnc(COc3ccc4c(c3)OCO4)o2)c1,100% (active)
23,O=C(Nc1cccc(Cl)c1N1CCOCC1)c1cccnc1,-2.36%
24,Cc1cc(=O)n2[nH]c(-c3sccc3-n3c(C)ccc3C)cc2n1,34.4%
25,COc1ccc(C2(C)NC(=O)N(CC(=O)c3ccc4c(c3)OCO4)C2=O)cc1 (stereo unspecified),20.5%
26,O=C(N/N=C/c1ccc([N+](=O)[O-])cc1)c1c[nH]c2ccccc12,35.6%
